Results published in PubChem BioAssay (NCI).
About 79,000 compounds went through this panel and 15% of them were active in at least one assay; those are over-represented in the sample as a whole. Activity calls are given as the source filed them. Cut-off read from the data, not from the text of the source: active = growth inhibition above about 70%; inactive = the rest.

Columns and labels:
[1] = NCI Yeast Anticancer Drug Screen. Data for the rad52 strain (AID 147);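 note: 0% = growth of vehicle-treated control cultures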; conditions: S. cerevisiae rad52 mutant growth inhibition, hits give high values
Method in brief: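 Inhibition of yeast growth, referenced to vehicle controls, was the measured output for a strain with defective DNA damage repair.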

[2] = NCI Yeast Anticancer Drug Screen. Data for the wt1 strain (AID 149);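 note: 0% = growth of vehicle-treated wt1 cultures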; conditions: S. cerevisiae wt1 strain (SPY 50644) growth inhibition, hits give high values
Method in brief: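 Growth inhibition read against vehicle controls after compound exposure of the wt1 yeast strain.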

[3] = NCI Yeast Anticancer Drug Screen. Data for the rad50EPP+ strain (AID 151);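 note: 0% = growth of vehicle-treated control cultures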; conditions: S. cerevisiae rad50 mutant strain, hits give high values
Method in brief: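 Genetically defined yeast (rad50EPP+, DNA damage repair alteration) is grown with compound, and inhibition of growth is expressed relative to vehicle-treated controls.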

[4] = NCI Yeast Anticancer Drug Screen. Data for the mgt1 strain (AID 153); conditions: S. cerevisiae mgt1 mutant growth inhibition, hits give high values
Method in brief: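 In the mgt1 strain, test compounds were added and growth inhibition was determined relative to vehicle-treated controls.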

[5] = NCI Yeast Anticancer Drug Screen. Data for the rad50 strain (AID 155);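 note: 0% = growth of vehicle-only cultures of the same strain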; conditions: S. cerevisiae rad50 strain growth inhibition, hits give high values
Method in brief: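 Readout: growth inhibition relative to vehicle-treated cultures. Compound exposure was carried out in a genetically defined yeast strain deficient in DNA damage repair.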

[6] = NCI Yeast Anticancer Drug Screen. Data for the mec2-1 strain (AID 157); conditions: S. cerevisiae mec2-1 strain, hits give high values
Method in brief: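 Each compound was tested on mec2-1 yeast, a strain altered in DNA damage repair or cell cycle control. Growth inhibition is reported relative to vehicle.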

[7] = NCI Yeast Anticancer Drug Screen. Data for the rad14 strain (AID 159);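 note: 0% = growth of vehicle-treated control cultures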; conditions: S. cerevisiae rad14 strain growth inhibition, hits give high values
Method in brief: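 Growth inhibition vs vehicle controls; genetically altered yeast strain (DNA damage repair defect) treated with test compounds.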

[8] = NCI Yeast Anticancer Drug Screen. Data for the sgs1 mgt1 strain (AID 161);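 note: 0% = growth of cultures given vehicle only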; conditions: S. cerevisiae sgs1 mgt1 strain, hits give high values
Method in brief: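 Inhibition of yeast growth, normalised to vehicle-treated controls, is reported for a strain bearing genetic alterations in DNA damage repair.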

[9] = NCI Yeast Anticancer Drug Screen. Data for the CLN2oe strain (AID 163);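 note: 0% = growth of vehicle-only control cultures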; conditions: S. cerevisiae CLN2oe strain, hits give high values
Method in brief: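 First, the altered yeast strain was treated with each compound; second, its growth was measured; finally, inhibition was derived by comparison with vehicle controls.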

[10] = NCI Yeast Anticancer Drug Screen. Data for the cln2 rad14 strain (AID 165);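 note: 0% = growth equal to vehicle treated cultures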; conditions: S. cerevisiae cln2 rad14 strain, hits give high values
Method in brief: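 Test compounds were added to cln2 rad14 yeast cultures; inhibition of growth was then determined by comparison with vehicle treatment.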

[11] = NCI Yeast Anticancer Drug Screen. Data for the bub3 strain (AID 167); conditions: S. cerevisiae bub3 mutant strain, hits give high values
Method in brief: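 Readout: yeast growth inhibition, expressed relative to vehicle-only wells. The test organism is a mutant strain from a panel with lesions in DNA repair or checkpoint genes.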

[12] = NCI Yeast Anticancer Drug Screen. Data for the wt2 strain (AID 169);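 note: 0% = growth of vehicle-treated yeast cultures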; conditions: S. cerevisiae wt2 strain growth inhibition, hits give high values
Method in brief: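 The panel's yeast strains carry defined changes in DNA repair or cell cycle genes. Each strain is grown with compound, and growth loss is scored relative to vehicle.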

[13] = NCI Yeast Anticancer Drug Screen. Data for the mlh1 strain (AID 171);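 note: 0% = growth of vehicle-treated control cultures of the same strain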; conditions: S. cerevisiae mlh1 strain growth inhibition, hits give high values
Method in brief: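 Inhibition values reflect reduced yeast growth in the presence of compound, referenced to vehicle controls, using a strain chosen for its alteration in DNA repair or cell cycle control.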

[14] = NCI Yeast Anticancer Drug Screen. Data for the sgs1 strain (AID 173);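 note: 0% = growth of vehicle-only control cultures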; conditions: S. cerevisiae sgs1 mutant, hits give high values
Method in brief: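 Vehicle-treated cultures served as reference for growth inhibition of a yeast strain altered in DNA damage repair or cell cycle control after compound exposure.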

[15] = NCI Yeast Anticancer Drug Screen. Data for the mlh1 rad18 strain (AID 175); conditions: S. cerevisiae mlh1 rad18 strain growth inhibition, hits give high values
Method in brief: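 Inhibition values reflect reduced growth of mutant yeast versus vehicle-treated controls following compound exposure; the mutations affect DNA damage repair.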

[16] = NCI Yeast Anticancer Drug Screen. Data for the rad18 strain (AID 177); conditions: S. cerevisiae rad18 mutant growth inhibition, hits give high values
Method in brief: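 Steps: expose repair-mutant yeast to compound; measure growth; express as inhibition relative to vehicle control.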

[17] = at 5.0 µM (retest, dose inferred, filed as 0.5)
[18] = at 50.0 µM (retest, dose inferred, filed as 5.0)

Measured: growth inhibition

COc1cc(/C=C2\NC(=O)N(/C=C3\C(=O)Oc4ccccc4C3=O)C2=O)ccc1O
active: [1]; at 33.0 µM 79% | [1]; at 100.0 µM 96% | [2]; at 100.0 µM 95% | [4]; at 100.0 µM 94% | [5]; at 33.0 µM 75% | [5]; [18] 95% | [5]; at 50.0 µM 88.4% | [5]; at 100.0 µM 95% | [6]; [18] 97% | [6]; at 50.0 µM 77.5% | [6]; at 100.0 µM 96% | [7]; at 100.0 µM 93% | [8]; [18] 92% | [8]; at 50.0 µM 93.9% | [9]; at 33.0 µM 86% | [9]; at 100.0 µM 96% | [10]; [18] 94% | [10]; at 50.0 µM 90% | [11]; [18] 90% | [11]; at 50.0 µM 90.8% | [11]; at 100.0 µM 93% | [12]; at 33.0 µM 87% | [12]; at 100.0 µM 98% | [13]; at 33.0 µM 82% | [13]; at 100.0 µM 96% | [14]; at 33.0 µM 89% | [14]; at 100.0 µM 97% | [15]; [18] 95% | [15]; at 50.0 µM 89.5% | [16]; at 33.0 µM 77% | [16]; at 100.0 µM 94%
inactive: [1]; at 1.2 µM -3% | [1]; at 3.7 µM 1% | [1]; at 11.0 µM 16% | [2]; at 1.2 µM 2% | [2]; at 3.7 µM 3% | [2]; at 11.0 µM 3% | [2]; at 33.0 µM 63% | [3]; at 1.2 µM -1% | [3]; at 3.7 µM -1% | [3]; at 11.0 µM 1% | [3]; at 33.0 µM 4% | [3]; at 100.0 µM 3% | [4]; at 1.2 µM -3% | [4]; at 3.7 µM -3% | [4]; at 11.0 µM 4% | [4]; at 33.0 µM 62% | [5]; at 1.2 µM -6% | [5]; at 3.7 µM -17% | [5]; [17] -1% | [5]; at 11.0 µM -9% | [6]; at 1.2 µM -1% | [6]; at 3.7 µM -3% | [6]; [17] -4% | [6]; at 11.0 µM 5% | [6]; at 33.0 µM 68% | [7]; at 1.2 µM -2% | [7]; at 3.7 µM -2% | [7]; at 11.0 µM 3% | [7]; at 33.0 µM 64% | [8]; [17] -11% | [9]; at 1.2 µM 0% | [9]; at 3.7 µM 1% | [9]; at 11.0 µM 15% | [10]; [17] 38% | [11]; at 1.2 µM -3% | [11]; at 3.7 µM -2% | [11]; [17] -16% | [11]; at 11.0 µM 1% | [11]; at 33.0 µM 69% | [12]; at 1.2 µM -1% | [12]; at 3.7 µM 0% | [12]; at 11.0 µM 7% | [13]; at 1.2 µM -1% | [13]; at 3.7 µM 0% | [13]; at 11.0 µM 6% | [14]; at 1.2 µM -1% | [14]; at 3.7 µM -1% | [14]; at 11.0 µM 14% | [15]; [17] 4% | [16]; at 1.2 µM -1% | [16]; at 3.7 µM -3% | [16]; at 11.0 µM -1%

CC1=NOC(=O)/C1=C/c1ccc2c(c1)OCO2
inactive: [1]; at 1.2 µM 0% | [1]; at 3.7 µM 4% | [1]; at 11.0 µM 17% | [1]; at 33.0 µM 32% | [1]; at 100.0 µM 39% | [2]; at 1.2 µM 5% | [2]; at 3.7 µM 0% | [2]; at 11.0 µM 2% | [2]; at 33.0 µM 6% | [2]; at 100.0 µM 13% | [3]; at 1.2 µM 6% | [3]; at 3.7 µM 5% | [3]; at 11.0 µM 41% | [3]; at 33.0 µM 47% | [4]; at 1.2 µM -4% | [4]; at 3.7 µM 1% | [4]; at 11.0 µM 1% | [4]; at 33.0 µM -10% | [4]; at 100.0 µM 9% | [5]; at 1.2 µM 1% | [5]; at 3.7 µM 3% | [5]; [17] 0% | [5]; at 11.0 µM 26% | [5]; at 33.0 µM 49% | [5]; [18] 24% | [5]; at 100.0 µM 59% | [6]; at 1.2 µM 0% | [6]; at 3.7 µM -1% | [6]; [17] 13% | [6]; at 11.0 µM 10% | [6]; at 33.0 µM 12% | [6]; at 100.0 µM 28% | [7]; at 1.2 µM 2% | [7]; at 3.7 µM 2% | [7]; at 11.0 µM 7% | [7]; at 33.0 µM 11% | [7]; at 100.0 µM 29% | [8]; [17] 23% | [8]; [18] 58% | [8]; at 50.0 µM 65.5% | [9]; at 1.2 µM -5% | [9]; at 3.7 µM 3% | [9]; at 11.0 µM 9% | [9]; at 33.0 µM 15% | [9]; at 100.0 µM 9% | [10]; [17] 2% | [10]; [18] 51% | [10]; at 50.0 µM 20.4% | [11]; at 1.2 µM -5% | [11]; at 3.7 µM -1% | [11]; [17] 19% | [11]; at 11.0 µM 3% | [11]; at 33.0 µM 3% | [11]; [18] 30% | [11]; at 100.0 µM 18% | [12]; at 1.2 µM 2% | [12]; at 3.7 µM 0% | [12]; at 11.0 µM 8% | [12]; at 33.0 µM 12% | [12]; at 100.0 µM 13% | [13]; at 1.2 µM 3% | [13]; at 3.7 µM 1% | [13]; at 11.0 µM 6% | [13]; at 33.0 µM 20% | [13]; at 100.0 µM 26% | [14]; at 1.2 µM 1% | [14]; at 3.7 µM 1% | [14]; at 11.0 µM 10% | [14]; at 33.0 µM 19% | [14]; at 100.0 µM 23% | [15]; [17] 23% | [15]; at 50.0 µM 48.6% | [16]; at 1.2 µM 2% | [16]; at 3.7 µM -12% | [16]; at 11.0 µM 10% | [16]; at 33.0 µM 36% | [16]; at 100.0 µM 61%
active: [3]; at 100.0 µM 87% | [5]; at 50.0 µM 82.2% | [6]; [18] 83% | [6]; at 50.0 µM 78.6% | [11]; at 50.0 µM 70.5% | [15]; [18] 81%
